Drawing on PubChem BioAssay AID624481 (The Scripps Research Institute Molecular Screening Center, 2012), this text covers inhibition for 37 compounds.

SMILES strings stand for the structures. Unmarked numbers belong to inactive results. No stated cut-off is given here; in the data, active means inhibition above about 50%; inactive means the rest.

Chain of Prolyl endopeptidase-like (Mus musculus) (Q8C167 whole entry, looked up): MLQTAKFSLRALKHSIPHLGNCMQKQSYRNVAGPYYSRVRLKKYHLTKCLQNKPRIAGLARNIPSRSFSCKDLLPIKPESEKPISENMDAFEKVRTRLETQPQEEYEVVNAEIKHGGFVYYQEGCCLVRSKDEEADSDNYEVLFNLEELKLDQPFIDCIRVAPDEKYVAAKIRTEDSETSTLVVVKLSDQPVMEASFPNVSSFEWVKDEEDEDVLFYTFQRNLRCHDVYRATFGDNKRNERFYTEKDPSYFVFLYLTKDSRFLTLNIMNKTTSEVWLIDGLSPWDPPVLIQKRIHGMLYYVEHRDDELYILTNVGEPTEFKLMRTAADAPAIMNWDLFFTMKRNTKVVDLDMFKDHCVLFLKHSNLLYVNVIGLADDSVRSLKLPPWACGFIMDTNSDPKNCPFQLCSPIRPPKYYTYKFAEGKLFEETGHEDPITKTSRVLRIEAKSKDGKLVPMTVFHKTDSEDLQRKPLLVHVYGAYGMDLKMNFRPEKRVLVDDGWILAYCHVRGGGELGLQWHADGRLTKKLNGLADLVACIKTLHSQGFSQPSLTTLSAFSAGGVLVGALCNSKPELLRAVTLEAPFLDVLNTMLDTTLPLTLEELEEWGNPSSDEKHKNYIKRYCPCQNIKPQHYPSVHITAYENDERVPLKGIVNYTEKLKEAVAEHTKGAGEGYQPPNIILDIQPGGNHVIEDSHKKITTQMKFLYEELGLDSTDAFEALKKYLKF

The assay concerns the target Prolyl endopeptidase-like (Mus musculus) (UniProt Q8C167). The experiment in a line: mouse PREPL enzyme inhibition by screening hits – biochemical, gel-based competitive ABPP, fluorescence, HTS hits, PREPL inhibitor project (AID 624481). The note with it: purified mouse PREPL, at 20 µM, hits give high values.
On to `CCCCC(CC)C(=O)Nc1cc(C(=O)NCCC)ccc1N1CCC2(CC1)CC(c1ccccc1)=NO2` (configuration not stated), for which the inhibition is -141%.

Turning to `CCN1/C(=C/c2ccc3ccc(C)cc3[n+]2CC)Sc2ccccc21`, the inhibition was -19%.

As for `CC[C@@H](C)[C@@H]1CN([C@@H](CN2CCC[C@H]2CN2C(N)=NC[C@@H]2Cc2ccccc2)C(C)C)C(=N)N1CCCC1CCCC1`, the inhibition is -104%.

With `CC1CCCN(Cc2c(O)ccc3c(=O)c(-c4nc5ccccc5s4)c(N)oc23)C1` (configuration not stated), the inhibition was 3%.

On to `COc1ccc2cc1Oc1ccc(cc1)C[C@H]1c3cc(c(OC)cc3CCN1C)Oc1c(OC)c(OC)cc3c1[C@H](C2)N(C)CC3`, for which the inhibition is -30%.

Take `CN(C)CCc1cc2c(c3c1ccc1ccccc13)OCO2`: the inhibition is -26%.

Consider `CCOc1ccc(Nc2c3ccccc3nc3ccccc23)cc1`, for which the inhibition was -58%.

In the case of `C#CCOCCOCCOCCNc1nc(N2CCN(C(=O)CCCCCCCCCCNC(=O)[C@H](CCCCN)n3cc(C)nn3)CC2)nc(N2CCN(C(=O)CCCCCCCCCCNC(=O)[C@H](CCCN=C(N)N)n3cc(C[C@@H](C)CC)nn3)CC2)n1`, the inhibition was -58%.

With `CC(=O)N1CCN(c2ccc(NCc3cccc4ccccc34)cc2)CC1`, the inhibition was -26%.

For `CC(=O)n1cc([C@@H]2C=C(C(=O)N3CCN(C)CC3)O[C@H](OCc3ccc(CO)cc3)C2)c2ccccc21`, the inhibition was -55%.

With `CN(C)c1ccc(NC(=O)c2ccc(Cn3cc([N+](=O)[O-])cn3)cc2)cc1`, the inhibition was -9%.

As for `CC(C)c1ccc(CNc2ccc(N3CCOCC3)cc2)cc1`, the inhibition was -12%.

Take `CN(C)c1ccc(C(CNC(=O)COc2ccc(Cl)cc2)N2CCCC2)cc1` (configuration not stated): the inhibition is -25%.

`Cc1ccc(C2CC(c3cccc(Cl)c3)n3nc(N)nc3N2)cc1` (configuration not stated): the inhibition is -71%.

In the case of `Cc1ccsc1C=NN=C1C(=O)Nc2ccccc21`, the inhibition is -90%.

In the case of `CN(C)CCCNc1cc(C(C)(C)C)nc2c(-c3ccccc3)cnn12`, the inhibition is -34%.

Take `C#CCOCCOCCOCCNc1nc(N2CCN(C(=O)[C@H](Cc3cc4ccccc4[nH]3)n3cc([C@@H](N)CC(C)C)nn3)CC2)nc(N2CCN(C(=O)[C@H](Cc3cc4ccccc4[nH]3)n3cc([C@@H](N)CC(C)C)nn3)CC2)n1`: the inhibition was -82%.

With `CCN1C(=O)/C(=C\N2CCN(c3ccccc3)CC2)SC1=S`, the inhibition is -14%.

Consider `O=C(C1=C[C@@H](c2ccc(Br)cc2)C[C@@H](OCc2ccc(CO)cc2)O1)N1CCN(Cc2ccc3c(c2)OCO3)CC1`, for which the inhibition was -105%.

In the case of `Cn1c(NC(=O)C[n+]2cc(-c3ccc(Cl)c(Cl)c3)n3c2CCC3)cc(=O)n(C)c1=O`, the inhibition is -80%.

With `COc1ccc(C=NNc2cc(C)nc3ccc(OC)cc23)c(OC)c1`, the inhibition was 6%.

With `CCC(=O)N1CCN(c2ccc(NC(=O)COc3cccc(C)c3C)cc2)CC1`, the inhibition is -49%.

Take `Nc1nn(-c2ccccc2)c(N)c1N=Nc1ccccc1`: the inhibition was -16%.

As to `O=C(c1ccccc1)N1CCN(c2ccc(NCc3ccc4c(c3)OCO4)cc2)CC1`, the inhibition was -17%.

For `O=C(C1=C[C@@H](c2ccc(Br)cc2)C[C@@H](OCc2ccc(CO)cc2)O1)N1CCN(Cc2ccccc2)CC1`, the inhibition is -99%.

For the compound `CCCCCNC(=O)c1ccc2c(=O)[nH]c3c(C(=O)NCC4CCCO4)sc(=S)n3c2c1` (configuration not stated), the inhibition is -19%.

For `CC(=O)N1CCN(c2ccc(NC(=O)COc3ccc(Cl)cc3Cl)cc2)CC1`, the inhibition was -20%.

Regarding `C#CCOCCOCCOCCNc1nc(N2CCN(C(=O)[C@H](Cc3cc4ccccc4[nH]3)n3cc([C@@H](N)C(C)CC)nn3)CC2)nc(N2CCN(C(=O)[C@H](Cc3cc4ccccc4[nH]3)n3cc([C@@H](N)Cc4ccc(O)cc4)nn3)CC2)n1` (some centres not stated), the inhibition was -104%.

Regarding `COc1ccc(NC(=O)Nc2cccc3c2O[C@@H](CN(C)CC2CCCCC2)[C@@H](C)CN([C@H](C)CO)C3=O)cc1`, the inhibition was -79%.

With `Cc1cc(N2CCN(C)CC2)nc2ccc(NC(=O)CCC(=O)N3CCN(c4ccc([N+](=O)[O-])cc4)CC3)cc12`, the inhibition is -92%.

With `CCN(CC)c1ccc2cc(C(N)=O)c(=NNC(=O)c3ccncc3)oc2c1`, the inhibition is -14%.

Consider `Cc1ccc2nc(-c3ccccn3)c(NC3CCCC3)n2c1`, for which the inhibition was -23%.

For `CCCCN1C(=N)N([C@@H](CN2CCC[C@H]2CN2C(N)=NC[C@@H]2Cc2ccccc2)C(C)C)C[C@H]1Cc1ccccc1`, the inhibition was -44%.

On to `C#CCOCCOCCOCCNc1nc(N2CCN(C(=O)[C@H](CCCCN)n3cc([C@@H](N)CC(C)C)nn3)CC2)nc(N2CCN(C(=O)[C@H](Cc3cc4ccccc4[nH]3)n3cc([C@@H](N)Cc4ccc(O)cc4)nn3)CC2)n1`, for which the inhibition is -71%.

For the compound `CN1CCN(CCCN2c3ccccc3Sc3ccc(Cl)cc32)CC1`, the inhibition is -90%.

On to `CN(C)c1ccc(NC(=O)c2cccc(C(=O)Nc3ccc(N(C)C)cc3)n2)cc1`, for which the inhibition is -170%.

For the compound `O=C1c2ccccc2C(=O)c2c1cccc2N1CCN(C/C=C/c2ccccc2)CC1`, the inhibition is -116%.

The term inhibition denotes the change of the read-out against control, counted positive when it falls.
